Some test systems named below: T-47D breast; BT-549 breast; MDA-MB-435 melanoma; SW-620 colon; MCF7 breast; HCT-116 colon; HCC-2998 colon; KM12 colon.
Holding throughout (test): NCI-60 one-dose screen, 48 h (100 = growth as untreated, 0 = no growth, -100 = all killed)
What all share (settings): 10 µM unless noted

Molecules are shown by their SMILES. Compounds without any hit were thinned out: in the full panel of roughly 83,000, 20% have a hit.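 The test compound was applied at a single concentration to cells in 96-well plates for 48 hours, and percent growth was recorded.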 A number with no mark means an inactive call. Activity calls are given as the source filed them. The calls were made as follows: active = growth percent below 10; inactive = the rest.

For the compound `CCN1CCN(c2nc(NCCCNc3ccnc4cc(Cl)ccc34)c3ccccc3n2)CC1`, the growth in the assay with T-47D breast was -4.69% (active); with BT-549 breast, 68.7%; in the assay on MDA-MB-435 melanoma, -81.7% (active); in the assay on SW-620 colon it was 9.73% (active); with MCF7 breast, 23.2%; in the assay with HCT-116 colon it was 20.7%. The growth in the assay on HCC-2998 colon is 21.9%; in the assay with KM12 colon, 29.3%.
As for `Brc1ccc(-c2csc(Nc3ccccn3)n2)cc1`, the growth with T-47D breast was 53.7%; in the assay with BT-549 breast, 112%; in the assay on MDA-MB-435 melanoma, 88.5%; in the assay on SW-620 colon, 103%; with MCF7 breast, 34.5%; in the assay on HCT-116 colon, 81.3%. Besides, the values for the growth with HCC-2998 colon and in the assay with KM12 colon were -5.04% (active) and 86.4%, respectively.
As to `Cn1nc(N)c2cc([C@@H]3Nc4ccc5[nH]ncc5c4[C@H]4C5CCC(C5)[C@@H]34)ccc21` (stereo not given in full), the growth in the assay on T-47D breast was 43.6%; in the assay with BT-549 breast, 38%; in the assay with MDA-MB-435 melanoma it was -66.6% (active); with SW-620 colon, 22.4%; in the assay with MCF7 breast, 18.8%; in the assay on HCT-116 colon, 14.5%. Moreover, the growth is 18% in the assay with HCC-2998 colon and 16.6% in the assay on KM12 colon.
As to `C#CCOc1ccc2ncnc(Nc3cccc(CNC(=O)CCl)c3)c2c1`, the growth in the assay with T-47D breast is 29.6% [8.25 µM]; in the assay on BT-549 breast, 47.7% [8.25 µM]; with MDA-MB-435 melanoma it was 49.6% [8.25 µM]; in the assay on SW-620 colon, 30.4% [8.25 µM]; in the assay on MCF7 breast it was 30.4% [8.25 µM]; with HCT-116 colon, 26% [8.25 µM]. For the same compound, the growth in the assay on HCC-2998 colon is 99% [8.25 µM]; in the assay with KM12 colon, 63.2% [8.25 µM].
With `O=C1CSC(=S)N1CCc1ccc(O)cc1`, the growth with T-47D breast is 38.1%; in the assay on BT-549 breast, 105%; in the assay on MDA-MB-435 melanoma it was 65.8%; in the assay on SW-620 colon, 53.8%; in the assay on MCF7 breast it was 37.6%; in the assay on HCT-116 colon it was 71.5%. Besides, the figures for the growth in the assay on HCC-2998 colon and with KM12 colon were 102% and 8.84% (active), respectively.
In the case of `Cn1cc(C(=O)c2nc(-c3c[nH]c4ccccc34)no2)c2ccccc21`, the growth in the assay with T-47D breast was 44.4%; with BT-549 breast, 69.7%; in the assay on MDA-MB-435 melanoma, 7.96% (active); in the assay with SW-620 colon, 56.8%; with MCF7 breast, 20%; with HCT-116 colon, 47.1%. Further, the growth in the assay with HCC-2998 colon is 45.5%; in the assay with KM12 colon it was 21.9%.
On to `CC(=O)OCCC/C(=C/c1cc2ccccc2c2ccccc12)[N+](=O)[O-]`, for which the growth is -66.7% (active) in the assay on T-47D breast; -50% (active) with BT-549 breast; -36.2% (active) in the assay with MDA-MB-435 melanoma; -88.2% (active) with SW-620 colon; -87.8% (active) in the assay with MCF7 breast; -100% (active) in the assay on HCT-116 colon. For the same compound, the growth is -99.5% (active) with HCC-2998 colon and -99.2% (active) in the assay with KM12 colon.
For the compound `CSc1ccc(-c2ccccc(=O)c2O)cc1`, the growth was 27% in the assay with T-47D breast; 29.7% in the assay on BT-549 breast; 23.5% in the assay with MDA-MB-435 melanoma; 29.2% in the assay on SW-620 colon; 15.8% in the assay on MCF7 breast; 20% in the assay on HCT-116 colon. The growth with HCC-2998 colon was 44%; with KM12 colon, 23.1%.
For the compound `CCOC(=O)c1sc2nc(-c3cccc(OC)c3)nc(N3CCOCC3)c2c1C`, the growth with T-47D breast is 92.8%; in the assay on BT-549 breast, 94.9%; with MDA-MB-435 melanoma, 96.9%; with SW-620 colon, 110%; with MCF7 breast, 90.4%; in the assay with HCT-116 colon it was 96.6%. Further, the growth in the assay on HCC-2998 colon was 99.6%; in the assay on KM12 colon, 97.5%.
Take `Cc1ccccc1COc1ccc(-c2onc(C)c2-c2ccc(Cl)cc2)cc1`: the growth was 61.1% in the assay with T-47D breast; 66.2% in the assay with BT-549 breast; -1.01% (active) with MDA-MB-435 melanoma; 31.7% in the assay on SW-620 colon; 31.7% in the assay on MCF7 breast; 34% in the assay with HCT-116 colon. Also, the growth is 86.6% with HCC-2998 colon and 54.3% in the assay with KM12 colon.
Regarding `COc1cc(C=Nc2oc(-c3ccccc3)c(-c3ccccc3)c2C#N)cc(CN2CCCCC2)c1O`, the growth in the assay on T-47D breast is 86.8%; in the assay with BT-549 breast it was 111%; in the assay with MDA-MB-435 melanoma it was 103%; in the assay with SW-620 colon, 104%; in the assay with MCF7 breast, 94%; with HCT-116 colon, 95%. For the same compound, the growth with HCC-2998 colon is 102%; in the assay on KM12 colon it was 100%.
`O=C(/C=C/c1cc(CN2CCOCC2)c(O)c2ncccc12)c1cc(CN2CCOCC2)c(O)c2ncccc12`: the growth was 7.07% (active) in the assay with T-47D breast; 12.8% in the assay with BT-549 breast; 21% with MDA-MB-435 melanoma; 18.7% with SW-620 colon; 10% in the assay on MCF7 breast; 21.7% with HCT-116 colon. Further, the growth in the assay with HCC-2998 colon is 37.2%; with KM12 colon it was 21.7%.
As to `CCCCN1CCCn2c1nc1c2c(=O)n(CCC)c(=O)n1CCC`, the growth in the assay with T-47D breast was 101%; with BT-549 breast, 98.1%; in the assay with MDA-MB-435 melanoma, 102%; with SW-620 colon, 96%; with MCF7 breast, 100%; in the assay on HCT-116 colon, 98.3%. For the same compound, the growth in the assay with HCC-2998 colon was 104%; in the assay on KM12 colon, 100%.
With `CC(=O)c1cc2c(N)c(C(=O)Nc3ccccc3)sc2nc1C`, the growth is 99.5% with T-47D breast; 67.3% in the assay with BT-549 breast; -29.3% (active) in the assay with MDA-MB-435 melanoma; 69.4% in the assay on SW-620 colon; 59.8% in the assay on MCF7 breast; 102% in the assay on HCT-116 colon. Also, the growth with HCC-2998 colon is 79.4%; with KM12 colon it was 75.1%.
With `N#Cc1c(N)n(CCNC(=O)c2ccccc2)c2nc3ccccc3nc12`, the growth with T-47D breast was 95.4%; in the assay on BT-549 breast it was 140%; in the assay on MDA-MB-435 melanoma it was 95.9%; in the assay on SW-620 colon it was 123%; in the assay with MCF7 breast, 109%; in the assay on HCT-116 colon it was 102%. Moreover, the figures for the growth in the assay with HCC-2998 colon and in the assay with KM12 colon were 97.4% and 114%, respectively.

These data come from PubChem BioAssay (NCI).
